Assay [1] is described as follows: viability loss in pontine glioma line – cell-based, SU-DIPG-XVII, MIPE5.0, CellTiter-Glo, qHTS, dose response (AID 1347060; cut-off not given, nearly all actives have AC50 up to about 26 µM;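 on AC50: cells exposed to compound for 48 hours before viability readout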). The settings on record: CellTiter-Glo ATP luminescence. Background: Cellular ATP, detected with luciferase, serves as a proxy for viable cell number.
Assay [2] in a line: viability loss in pontine glioma line – cell-based, JHH-DIPG-1, MIPE4.0, CellTiter-Glo, qHTS, dose response (AID 1347062; cut-off not given, nearly all actives have AC50 up to about 27 µM;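 on AC50: cells exposed to compound for two days before readout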). The following applies: JHH-DIPG-1 viability, CellTiter-Glo ATP luminescence.
The nature of assay [3]: viability loss in pontine glioma line – cell-based, SU-DIPG-IV, MIPE4.0, CellTiter-Glo, qHTS, dose response (AID 1347063; cut-off not given, nearly all actives have AC50 up to about 30 µM;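 further: compound exposure lasted 48 hours before the viability readout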). The settings on record: CellTiter-Glo ATP luminescence.
Assay [4] is described as follows: viability loss in pontine glioma line – cell-based, SU-DIPG-XXV, MIPE5.0, CellTiter-Glo, qHTS, dose response (AID 1347065; cut-off not given, nearly all actives have AC50 up to about 26 µM;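 further: cells exposed to compound for 48 hours before ATP readout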). The settings on record: CellTiter-Glo ATP luminescence.
Assay [5] is described as follows: growth inhibition of DIPG cells – cell-based, MIPE4.0 library, CellTiter-Glo luminescence, qHTS (AID 1347066; cut-off not given, nearly all actives have AC50 up to about 30 µM;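 further: cells exposed to compound for 48 hours before readout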). The following applies: SU-DIPG-VI viability, CellTiter-Glo ATP luminescence.
The nature of assay [6]: JHH-DIPG-1 glioma cell viability, MIPE5.0 library, CellTiter-Glo luminescence, qHTS (AID 1347067; cut-off not given, nearly all actives have AC50 up to about 26 µM;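 further: cells exposed to compound for 48 hours before readout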). The following applies: JHH-DIPG-1 glioma viability, CellTiter-Glo ATP luminescence.
Assay [7] in a line: growth inhibition of DIPG cells – cell-based, MIPE5.0 library, qHTS (AID 1347068; cut-off not given, nearly all actives have IC50 up to about 30 µM;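 on IC50: cells exposed to compound for 48 hours before viability readout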). The following applies: SU-DIPG-XXV viability.
A short description of assay [8]: viability loss with induced miR-34 in A549 – imaging, A549 dox-inducible miR-34, nuclei and caspase counts, primary screen (AID 1347080;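 active means compounds whose cell count with miR-34 switched on is under 0.7 times the count with it off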). The following applies: A549 miR-34 inducible, Hoechst nuclei count, 48 h.
Assay [9] is described as follows: MELAS cybrid and Rieske KO viability enhancers – cell-based, MELAS cybrids, Rieske KO mouse fibroblasts, CellTiter-Glo, primary screen (AID 1508586;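 active means mean z-score across replicates of 1.96 or higher in either the MELAS or the Rieske mutant cell line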;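 further: z relative to plate mean and SD of compound and empty wells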). The following applies: low glucose.
Assay [10] in a line: compounds altering HSF1 focus formation in cells – imaging, Selleck Cancer Library (AID 1347162; in the data active means plate-normalised HSF1 focus index below about 0.46). The settings on record: human cells, HSF1 nuclear foci imaging, at 10 µM; SSMD: measured here: HSF1 foci SSMD mean; cell count: measured here: cell number; plate-normalised HSF1 focus index: stronger effect = lower value.
Assay [11] is described as follows: drug combination growth inhibition, ovarian cancer – cell-based, oncology-focused library, rucaparib conditional, profiling panel (AID 1508598). The following applies: patient-derived ovarian cancer cells, CellTiter-Glo viability, 144 h, stronger effect = lower value.
Assay [12] can be described thus: viability loss in pontine glioma line – cell-based, SU-DIPG-XIII, MIPE5.0, CellTiter-Glo, qHTS, dose response (AID 1347064; cut-off not given, nearly all actives have AC50 up to about 23 µM;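 further: cells exposed to compound for 48 hours before the viability read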). The following applies: CellTiter-Glo ATP luminescence.

Each structure is given as a SMILES string. Records with an inconclusive call do not appear. Calls of active or inactive are those of the source.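 How the source made its calls, unless noted: active means normalized viability below 100% at a tested concentration; inactive means the rest.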

In the case of `Cc1ccc(S(=O)(=O)OCC(=O)Nc2ccc(C(=O)O)c(O)c2)cc1`, the result in assay [1], in assay [2], in assay [3], in assay [4], in assay [5] and in assay [6] was inactive. In addition, the molecule was classed as inactive in assay [7]. The fold change in [8] (stronger effect = lower value, cell number ratio, induced over uninduced) was 0.894 (inactive); in [8] (measured here: relative caspase fold change +Dox/-Dox), 0.798. In addition, the cell count was 6690 in assay [8] (measured here: total cells with miR-34 induction, stronger effect = lower value) and 7480 in [8] (measured here: total cells without miR-34 induction). Further, the z-score in assay [9] (MELAS cybrid survival, CellTiter-Glo 48 h, stronger effect = higher value) is -0.344 (inactive); in [9] (Rieske KO mouse fibroblast survival, CellTiter-Glo 72 h) it was 0.295.

For the molecule `CC1(C)CCC(c2ccc(Cl)cc2)=C(CN2CCN(c3ccc(C(=O)NS(=O)(=O)c4ccc(N[C@H](CCN5CCOCC5)CSc5ccccc5)c(S(=O)(=O)C(F)(F)F)c4)cc3)CC2)C1`, the AC50 in assay [1] was 8.33 µM (active); in assay [2], 18.7 µM (active); in assay [3], 2.09 µM (active); in assay [4], 148 nM (active); in [5] it was 590 nM (active); in assay [6], 7.42 µM (active). Further, the IC50 in [7] is 3.32 µM (active). Moreover, in assay [10], the SSMD is -3.49. This molecule also had a cell count in assay [10] of 6830. The plate-normalised HSF1 focus index in assay [10] is 0.875 (inactive). The viability is 37.1% (active) in assay [11] (at 0.000305 µM, OCI-C5x cells, with rucaparib 10 µM, 100% = cells with rucaparib alone); 78.4% (active) in assay [11] (at 0.000305 µM, OCI-C5x cells, without rucaparib); 132% (inactive) in assay [11] (at 0.000305 µM, OCI-P5x cells, with rucaparib 20 µM, 100% = cells with rucaparib alone); 120% (inactive) in [11] (at 0.000305 µM, OCI-P5x cells, without rucaparib); 12.7% (active) in assay [11] (at 0.00122 µM, OCI-C5x cells, with rucaparib 10 µM, 100% = cells with rucaparib alone); 34.9% (active) in assay [11] (at 0.00122 µM, OCI-C5x cells, without rucaparib). In addition, the viability in assay [11] (at 0.00122 µM, OCI-P5x cells, with rucaparib 20 µM, 100% = cells with rucaparib alone) was 118% (inactive); in assay [11] (at 0.00122 µM, OCI-P5x cells, without rucaparib), 106% (inactive); in [11] (at 0.00488 µM, OCI-C5x cells, with rucaparib 10 µM, 100% = cells with rucaparib alone), 32.2% (active); in assay [11] (at 0.00488 µM, OCI-C5x cells, without rucaparib), 62.4% (active); in [11] (at 0.00488 µM, OCI-P5x cells, with rucaparib 20 µM, 100% = cells with rucaparib alone), 127% (inactive); in [11] (at 0.00488 µM, OCI-P5x cells, without rucaparib) it was 105% (inactive). The viability in assay [11] (at 0.0195 µM, OCI-C5x cells, with rucaparib 10 µM, 100% = cells with rucaparib alone) was 19.9% (active); in [11] (at 0.0195 µM, OCI-C5x cells, without rucaparib), 46.8% (active); in assay [11] (at 0.0195 µM, OCI-P5x cells, with rucaparib 20 µM, 100% = cells with rucaparib alone), 110% (inactive); in assay [11] (at 0.0195 µM, OCI-P5x cells, without rucaparib), 101% (inactive); in assay [11] (at 0.0781 µM, OCI-C5x cells, with rucaparib 10 µM, 100% = cells with rucaparib alone), 14.8% (active); in [11] (at 0.0781 µM, OCI-C5x cells, without rucaparib) it was 15.9% (active). The viability is 110% (inactive) in assay [11] (at 0.0781 µM, OCI-P5x cells, with rucaparib 20 µM, 100% = cells with rucaparib alone); 102% (inactive) in assay [11] (at 0.0781 µM, OCI-P5x cells, without rucaparib); 10.6% (active) in assay [11] (at 0.313 µM, OCI-C5x cells, with rucaparib 10 µM, 100% = cells with rucaparib alone); 18.4% (active) in assay [11] (at 0.313 µM, OCI-C5x cells, without rucaparib); 100% (inactive) in assay [11] (at 0.313 µM, OCI-P5x cells, with rucaparib 20 µM, 100% = cells with rucaparib alone); 92.1% (active) in assay [11] (at 0.313 µM, OCI-P5x cells, without rucaparib). The viability was 10.8% (active) in assay [11] (at 1.25 µM, OCI-C5x cells, with rucaparib 10 µM, 100% = cells with rucaparib alone); 15.2% (active) in assay [11] (at 1.25 µM, OCI-C5x cells, without rucaparib); 90.1% (active) in assay [11] (at 1.25 µM, OCI-P5x cells, with rucaparib 20 µM, 100% = cells with rucaparib alone); 88.9% (active) in [11] (at 1.25 µM, OCI-P5x cells, without rucaparib); 4.72% (active) in [11] (at 5 µM, OCI-C5x cells, with rucaparib 10 µM, 100% = cells with rucaparib alone); 11.9% (active) in assay [11] (at 5 µM, OCI-C5x cells, without rucaparib). The viability was 0.895% (active) in [11] (at 5 µM, OCI-P5x cells, with rucaparib 20 µM, 100% = cells with rucaparib alone) and 10.5% (active) in assay [11] (at 5 µM, OCI-P5x cells, without rucaparib).

`CN(C)CCCN=c1c2ccccc2n(C)c2[nH]c(=O)n(C)c(=O)c12`: the half-maximal activity concentration (AC50) is 29.5 µM (active) in assay [1], 8.33 µM (active) in assay [2], 14.8 µM (active) in [3] and 26.3 µM (active) in [12]. Further, the SSMD in assay [10] is -0.045. Further, the cell count in assay [10] came to 6580. Also, the plate-normalised HSF1 focus index in assay [10] was 0.997 (inactive).

In general, AC50 refers to the concentration giving half of the maximal activity seen. The term IC50 denotes the concentration needed to halve the response being measured. In general, viability refers to a read-out of living cells in per cent, often relative to untreated cells.

The values above are taken from PubChem BioAssay.
